Source: the supplement of paper PMC12669032

test system: Fusobacterium nucleatum subsp. animalis; experiment: growth AUC relative to DMSO control (median of replicates) (fraction); higher = more growth (less inhibition), active = hit call of the paper; settings: 20 µM; 24 h;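 active = AUC reduced over 20% with Padj below 0.05 in at least 2 of 3 replicates; inactive = otherwise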
Outline: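 In round-bottom 96-well plates sealed with pierced gas-permeable seals, gut bacterial monocultures in mGAM were grown anaerobically at 37 °C from OD600 0.05 with 20 µM compound (1% DMSO). OD600 readings were taken hourly for 24 h, and the minimum OD was set to 0. Area under the growth curve was then normalised to the plate median of solvent-only wells, or to row and column medians on the industrial chemical plate. The value given is the median of three biological replicates grown on separate days.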

| Structure (SMILES) | growth AUC |
| --- | --- |
| Nc1cc(Cl)nc(C(=O)O)c1Cl | 1.03 (inactive) |
| CCc1cccc(C)c1N(C(=O)C(=O)O)[C@@H](C)C(=O)O | 1.03 (inactive) |
| O=S(=O)(Oc1ccc(Cl)cc1)c1ccccc1 | 0.872 (inactive) |
| Oc1ccc2nc(-c3cscn3)[nH]c2c1 | 0.975 (inactive) |
| COC(=O)c1csc(C)c1S(=O)(=O)NC(=O)n1nc(OC)n(C)c1=O | 0.942 (inactive) |
| CCCCOCN(C(=O)CS(=O)(=O)[O-])c1c(CC)cccc1CC.[Na+] | 0.947 (inactive) |
| O.O.O=[N+]([O-])c1ccc([O-])cc1.[Na+] | 0.968 (inactive) |
| COCC(=O)N(c1c(C)cccc1C(=O)O)C(C)C(=O)O (configuration not stated) | 0.879 (inactive) |
| O=C(O)COc1ccc(Cl)cc1CO | 0.931 (inactive) |
| CCOc1ccc2c(c1)C(C)=CC(C)(C)N2 | 1.03 (inactive) |
| CC(C)CCCCCOC(=O)C(C)Oc1ccc(Cl)cc1Cl (configuration not stated) | 1.06 (inactive) |
| [S] | 1.01 (inactive) |
| CCCC(C)(C)C(=O)Nc1ccc(Cl)cc1 | 0.938 (inactive) |
| CSc1nnc(C(C)(C)C)c(=O)n1/N=C/C(C)C | 1.08 (inactive) |
| O=C(O)CCCc1c[nH]c2ccccc12 | 0.971 (inactive) |
| C=C1C[C@]23C[C@@]1(O)CC[C@H]2[C@@]12C=C[C@H](O)[C@@](C)(C(=O)O1)[C@H]2[C@@H]3C(=O)O | 0.967 (inactive) |
| Nc1ccc(S(=O)(=O)Nc2nccs2)cc1 | 0.993 (inactive) |
